Data taken from PubChem BioAssay (Tox21).
Where “and” joins values, the source holds several entries; their conditions need not be identical. Equal entries are not always repeated. Inconclusive results are not listed. Where a call stands in place of a potency, no number is given. Some structures have more than one record in an assay (separate samples or runs), and their calls can disagree. Calls of active or inactive are those of the source. Unless noted, calls follow the shape of the dose curve; as a rule, active = well fitted curve in the direction sought with a large enough effect in the repeat runs; inconclusive = weak or mixed curves; inactive = no such curve, though single readings can be large; an effect the other way counts as inactive or inconclusive.

Assays:
[1] = qHTS assay to identify aromatase inhibitors - cell viability counter screen (AID 743084); details: MCF-7 aro ERE viability, CellTiter-Fluor, 24 h; series mostly up to 70.3 µM;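 also: cells stimulated with testosterone during compound exposure; nearly all actives have a fitted effect of over 55% in size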; also: potency is read from the fitted curve at half-maximal effect
[2] = target: Aryl hydrocarbon receptor (Homo sapiens) (UniProt P35869); test: qHTS assay to identify small molecule that activate the aryl hydrocarbon receptor (AhR) signaling pathway (AID 743085); details: HepG2 AhR-luc (HG2L7.5c1), luciferase, 24 h; series mostly up to 70.3 µM; also: nearly all actives have a fitted effect of over 15% in size; also: potency is read from the fitted curve at half-maximal effect;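 as to activation: HG2L7.5c1 human HepG2 liver cells with stably integrated DRE-driven firefly reporter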
Aryl hydrocarbon receptor (Homo sapiens), sequence (P35869 whole entry, looked up): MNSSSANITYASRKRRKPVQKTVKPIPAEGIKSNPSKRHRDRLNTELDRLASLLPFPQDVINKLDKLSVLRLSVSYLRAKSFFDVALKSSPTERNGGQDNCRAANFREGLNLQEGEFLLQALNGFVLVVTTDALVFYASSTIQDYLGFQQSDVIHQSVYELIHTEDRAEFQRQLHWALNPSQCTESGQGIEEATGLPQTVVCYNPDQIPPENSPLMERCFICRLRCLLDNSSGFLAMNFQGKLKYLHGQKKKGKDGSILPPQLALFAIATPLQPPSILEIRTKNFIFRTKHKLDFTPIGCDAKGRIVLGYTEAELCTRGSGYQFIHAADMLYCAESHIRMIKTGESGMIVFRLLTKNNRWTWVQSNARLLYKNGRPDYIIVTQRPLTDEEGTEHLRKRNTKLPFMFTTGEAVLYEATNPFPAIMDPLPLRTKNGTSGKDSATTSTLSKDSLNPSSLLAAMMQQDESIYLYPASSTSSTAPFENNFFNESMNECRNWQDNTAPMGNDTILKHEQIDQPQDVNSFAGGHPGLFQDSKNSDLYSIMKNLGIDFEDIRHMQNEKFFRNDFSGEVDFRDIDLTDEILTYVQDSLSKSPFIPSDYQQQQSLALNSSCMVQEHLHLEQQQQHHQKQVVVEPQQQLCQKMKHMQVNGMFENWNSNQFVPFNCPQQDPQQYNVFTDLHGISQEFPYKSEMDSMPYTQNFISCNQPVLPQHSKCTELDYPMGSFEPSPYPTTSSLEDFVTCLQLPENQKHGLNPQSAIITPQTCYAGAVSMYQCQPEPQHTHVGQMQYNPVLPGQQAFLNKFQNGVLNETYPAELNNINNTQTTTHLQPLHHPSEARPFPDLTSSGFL
Procedure, shortened: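 Steps: seed HepG2-AhR-luc cells; allow 5 h at 37C; pin-transfer test compound or vehicle; incubate 24 h at 37C; add viability dye (30 min, 37C) and read fluorescence; add luciferase substrate (30 min, RT) and read luminescence.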

[3] = qHTS assay to identify small molecule that activate the aryl hydrocarbon receptor (AhR) signaling pathway - cell viability counter screen (AID 743086); details: HepG2-AhR-luc viability, CellTiter-Fluor, 24 h; series mostly up to 70.3 µM;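 also: HepG2 liver cells carrying the AhR DRE luciferase reporter; nearly all actives have a fitted effect of over 45% in size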
Procedure, shortened: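 Cytotoxicity counter screen: CellTiter-Fluor signal (30 min, 37 C) in 4000 HepG2 cells/well carrying the DRE-luciferase reporter, following 24 h compound exposure at 37 C.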

[4] = target: Peroxisome proliferator-activated receptor gamma (Homo sapiens) (UniProt P37231); test: qHTS assay to identify small molecule agonists of the peroxisome proliferator-activated receptor gamma (PPARg) signaling pathway (AID 743094; active = well fitted activation curve with a large enough effect in the signal ratio in the repeat runs, not every such curve was filed as active; the % refers to the signal ratio); details: HEK293H PPARg-UAS-bla, beta-lactamase FRET ratio, 17 h; series mostly up to 57 µM
Peroxisome proliferator-activated receptor gamma (Homo sapiens), sequence (P37231 whole entry, looked up): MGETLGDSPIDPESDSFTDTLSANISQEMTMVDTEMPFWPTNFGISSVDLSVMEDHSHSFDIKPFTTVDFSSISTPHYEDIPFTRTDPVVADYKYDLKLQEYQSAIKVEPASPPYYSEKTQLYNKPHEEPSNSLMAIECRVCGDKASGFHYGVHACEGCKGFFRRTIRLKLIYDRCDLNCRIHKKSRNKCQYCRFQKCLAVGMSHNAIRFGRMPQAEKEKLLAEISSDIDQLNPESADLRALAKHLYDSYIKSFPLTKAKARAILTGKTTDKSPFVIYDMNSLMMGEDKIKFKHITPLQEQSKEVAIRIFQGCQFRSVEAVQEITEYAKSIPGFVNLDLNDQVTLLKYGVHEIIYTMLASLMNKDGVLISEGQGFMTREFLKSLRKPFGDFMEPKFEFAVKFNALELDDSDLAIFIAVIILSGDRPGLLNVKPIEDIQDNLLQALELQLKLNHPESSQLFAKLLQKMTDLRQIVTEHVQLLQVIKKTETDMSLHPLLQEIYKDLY
Procedure, shortened: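 HEK293H PPARg-bla cells, 5 h settle at 37C/5% CO2; compound (DMSO) 17 h, 37C; B/G FRET substrate 1 h RT; fluorescence intensity read-out. qHTS format.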

[5] = target: Peroxisome proliferator-activated receptor gamma (Homo sapiens) (UniProt P37231); test: qHTS assay to identify small molecule antagonists of the peroxisome proliferator-activated receptor gamma (PPARg) signaling pathway (AID 743191; calls by dose curve; also: nearly all actives have a fitted effect of over 30% in size); details: HEK293H PPARg-UAS-bla, beta-lactamase ratio, antagonist, 17 h; series mostly up to 62.6 µM
Procedure, shortened: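 Beta-lactamase reporter under UAS control in HEK293H PPARg-bla cells; compound treatment 17 h at 37C. Read-out: fluorescence intensity after 1 h room-temperature incubation with LiveBLAzer B/G FRET substrate.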

[6] = qHTS assay to identify small molecule antagonists of the peroxisome proliferator-activated receptor gamma (PPARg) signaling pathway - cell viability counter screen (AID 743194); details: PPARg-bla HEK293H viability, CellTiter-Glo luminescence, 17 h, co-treated with 50 nM rosiglitazone; series mostly up to 62.6 µM; also: nearly all actives have a fitted effect of over 55% in size
Procedure, shortened: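 Viability was measured as CellTiter-Glo luminescence in GeneBLAzer PPARg UAS-bla HEK293H cells. These cells had been exposed 17 h at 37 C to compounds together with rosiglitazone at 50 nM final, with the beta-lactamase readout taken in the same wells.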

[7] = qHTS assay for small molecule agonists of the antioxidant response element (ARE) signaling pathway (AID 743202; active = well fitted activation curve with a large enough effect in the signal ratio in the repeat runs, not every such curve was filed as active; the % refers to the signal ratio; also: potency is read from the fitted curve at half-maximal effect); details: HepG2 ARE-bla reporter, beta-lactamase FRET, 16 h; series mostly up to 73.3 µM
Procedure, shortened: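 Beta-lactamase reporter activity, read as fluorescence intensity, reflects ARE/Nrf2 pathway induction in HepG2 cells after 16 h compound exposure at 37 C; substrate loading was 2 h at room temperature.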

[8] = qHTS assay for small molecule activators of the heat shock response signaling pathway - cell viability counter screen (AID 743209); details: HSE-bla HeLa viability, CellTiter-Glo luminescence, 5 h; series mostly up to 62.6 µM; also: nearly all actives have a fitted effect of over 50% in size; also: potency is read from the fitted curve at half-maximal effect
Procedure, shortened: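 HSE-bla HeLa; 1500 cells/well; overnight 37 C, 5% CO2; compound 5 h 37 C; LiveBLAzer B/G substrate 2.5 h RT; CellTiter-Glo 30 min RT; luminescence.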

[9] = qHTS assay for small molecule activators of the heat shock response signaling pathway (AID 743210; active = well fitted activation curve with a large enough effect in the signal ratio in the repeat runs, with a control signal flat, not every such curve was filed as active; the % refers to the signal ratio; also: potency is read from the fitted curve at half-maximal effect;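 as to activation: HeLa cells with beta-lactamase reporter driven by heat shock elements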); details: HeLa HSE-bla reporter, beta-lactamase ratio, 5 h; series mostly up to 62.6 µM
Procedure, shortened: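 Fluorescence from a cleaved B/G FRET substrate (2.5 h, room temp) reports HSE-driven beta-lactamase in HeLa cells treated 5 h at 37 C with DMSO-dissolved compounds.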

[10] = qHTS assay for small molecule agonists of the antioxidant response element (ARE) signaling pathway - cell viability counter screen (AID 743203; calls by dose curve; also: nearly all actives have a fitted effect of over 55% in size); details: ARE-bla HepG2 viability, CellTiter-Glo luminescence, 16 h; series mostly up to 73.3 µM
Procedure, shortened: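 Luminescence read-out (CellTiter-Glo, 30 min at room temperature) measured cell viability in the same wells as the ARE beta-lactamase reporter. HepG2 ARE-bla cells were treated with compounds for 16 hrs at 37C/5% CO2.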

Structure (SMILES)	Potency [1]	Potency [2]	Potency [3]	outcome [4]	Potency [5]	Potency [6]	Potency [7]	Potency [8]	Potency [9]	Potency [10]
CC(C)C(=O)OCCOc1ccccc1	inactive	inactive	inactive	inactive	inactive	inactive	inactive	inactive	inactive	
O=c1[nH]c2cc(C(F)(F)F)c(N3CCOCC3)cc2n(CP(=O)(O)O)c1=O	inactive	inactive	inactive	inactive	inactive	inactive	inactive	inactive	inactive	inactive
CC12CC3CC(C)(C1)CC(N)(C3)C2	inactive	inactive	inactive	inactive	inactive	inactive	inactive	inactive	inactive	inactive
CC[C@@H](CO)NCCN[C@@H](CC)CO	inactive	inactive	inactive	inactive	inactive	inactive	inactive	inactive	inactive	inactive
OCC(CO)n1cnc(-c2ccc(F)cc2)c1-c1ccnc(Oc2ccccc2)n1	inactive	inactive	inactive	inactive	inactive	inactive		inactive	inactive	inactive
Cc1ccc(N(CC2=NCCN2)c2cccc(O)c2)cc1	inactive	inactive	inactive	inactive	inactive	inactive		inactive	inactive	
CC(=O)c1ccc[nH]1	inactive	inactive	inactive	inactive	inactive	inactive	inactive	inactive	inactive	
O=C(O)CCCc1c[nH]c2ccccc12	inactive	inactive	inactive	inactive	inactive	inactive	inactive	inactive	inactive	inactive
O=C(NC(Cc1cc(=O)[nH]c2ccccc12)C(=O)O)c1ccc(Cl)cc1 (stereo not drawn)	inactive	inactive	inactive	inactive	inactive	inactive	inactive	inactive	inactive	inactive
COc1ccc2nc(S(=O)Cc3ncc(C)c(OC)c3C)[nH]c2c1 (stereo not drawn)	inactive	48 µM (active)	inactive	inactive	inactive	inactive	17 µM (active) and 16.8 µM (active)	inactive	30.5 µM (active) and inactive	inactive
CC(C)N(C)C	inactive	inactive	inactive	inactive	inactive	inactive	inactive	inactive	inactive	inactive
O=P(O)(O)Oc1ccccc1	inactive	inactive	inactive	inactive	inactive	inactive		inactive	inactive	inactive
CCCCCCCC/C=C\CCCCCCCC(=O)OCCO	inactive	inactive	inactive	inactive	inactive	inactive		64.9 µM (active)		inactive
O=C(O)c1cc(Cl)cc(Cl)c1O	inactive	inactive	inactive	inactive	inactive	inactive	inactive	inactive	inactive	inactive
c1ccc(CCCc2ccncc2)cc1	inactive	inactive	inactive	inactive	inactive	inactive		inactive		inactive
O=c1[nH][nH]c(=O)c2cc([N+](=O)[O-])ccc12	inactive	inactive	inactive	inactive	inactive	inactive	inactive	inactive		inactive
CC(C)(C(=O)c1cccnc1)c1cccnc1	inactive	inactive	inactive	inactive	inactive	inactive	inactive	inactive	inactive	inactive
Nc1ccc(NC(=O)c2ccc(N)cc2)cc1	54.5 µM (active)	inactive	inactive	inactive	inactive	inactive	inactive	inactive	inactive	inactive
O=S(=O)(Cl)c1c(Cl)cccc1Cl	inactive	inactive	inactive	inactive	inactive	inactive	inactive	inactive		inactive
FC(F)(F)C(F)(F)C(F)(F)C(F)(F)CCI	inactive	inactive	inactive	inactive	inactive	inactive	inactive	inactive		
CCCCCCCC(=O)OCCCCCC	inactive	inactive	inactive	inactive	inactive	inactive	inactive	inactive	inactive	
CCCCC[C@H](O)/C=C/[C@H]1[C@H](O)CC(=O)[C@@H]1C/C=C\CCCC(=O)O	inactive	inactive	inactive	inactive	inactive	inactive		inactive	inactive	inactive
CCCCCCCCCCCCCCCC(=O)OCC	inactive	inactive	inactive	inactive	inactive	inactive		inactive	inactive	inactive
CNC1CCCN(c2c(F)cc3c(=O)c(C(=O)O)cn(C4CC4)c3c2OC)C1 (stereo not drawn)	inactive	inactive	inactive	inactive	inactive	inactive	inactive	inactive	inactive	inactive
